PubChem BioAssay (EPA / NIEHS)
Inconclusive results are not listed. Calls of active or inactive are those of the source. Rule for the calls: active = hit-call score of the fitted dose curve at least 0.9, where 1 is the maximum; inconclusive = response in the unintended direction; inactive = score below 0.9.

Target: human CYP1A1, CYP1A1 (gene 1543) (UniProt P04798)
Test: NVS_ADME_hCYP1A1: NovaScreen (NVS) CYP450-related Enzyme Activity (ADME) Assay for human CYP1A1 (AID 2283100)
Experimental: NVS_ADME_hCYP1A1 is a biochemical, single-readout assay that uses extracted gene-proteins in a cell-free assay. Measurements were taken 1 hour after chemical dosing in a 96-well plate.NVS_ADME_hCYP1A1 is one of one assay component(s) measured or calculated from the NVS_ADME_hCYP1A1 assay. It is designed to make measurements of enzyme activity, a form of enzyme reporter, as detected with fluorescence intensity signals by Fluorescence technology.Data from the assay component NVS_ADME_hCYP1A1 was analyzed into 1 assay endpoint. This assay endpoint, NVS_ADME_hCYP1A1, was analyzed in the positive analysis fitting direction relative to Acetonitrile as the negative control and baseline of activity. Using a type of enzyme reporter, loss-of-signal activity can be used to understand changes in the enzymatic activity as they relate to the gene CYP1A1. Furthermore, this assay endpoint can be referred to as a primary readout, because this assay has produced multiple assay endpoints where this one serves a enzymatic activity function. To generalize the intended target to other relatable targets, this assay endpoint is annotated to the cyp intended target family, where the subfamily is xenobiotic metabolism.
Binding assays used specific radioligands (tritiated, iodinated) with non-radioactive competitive displacement ligands in agonist or antagonist protocols (as indicated) and various reference compounds and inhibitors to titrate specific binding to receptors and transporters. Most enzyme assays (CYPs, kinases, phosphatases, proteases, HDACs) used recombinant protein and specific substrates (fluorescence mostly, some colorimetric and radioactive) and inhibitors, followed by a biochemical separation of substrate and product. All assays for the biochemical HTS were initially run in duplicate at a single concentration (10 uM for CYP450 assays and 25 uM for all others). Assay-chemical combinations meeting a pre-defined threshold (e.g., 30% inhibition and other criteria defined below) were then run in singleton concentration-response format with maximum concentration of 20 uM for CYPs and 50 uM for all others. Each assay was run with positive and negative controls, and concurrent controls on every plate. The follow-up (secondary) screen tested active chemical-pairs in concentration series, as well as a few additional assays not tested in the primary screen, some selected negative inactives, and several cases re-run in the concentration series for confirmatory purposes.

Chain of human CYP1A1, CYP1A1 (gene 1543) (P04798 whole entry, looked up): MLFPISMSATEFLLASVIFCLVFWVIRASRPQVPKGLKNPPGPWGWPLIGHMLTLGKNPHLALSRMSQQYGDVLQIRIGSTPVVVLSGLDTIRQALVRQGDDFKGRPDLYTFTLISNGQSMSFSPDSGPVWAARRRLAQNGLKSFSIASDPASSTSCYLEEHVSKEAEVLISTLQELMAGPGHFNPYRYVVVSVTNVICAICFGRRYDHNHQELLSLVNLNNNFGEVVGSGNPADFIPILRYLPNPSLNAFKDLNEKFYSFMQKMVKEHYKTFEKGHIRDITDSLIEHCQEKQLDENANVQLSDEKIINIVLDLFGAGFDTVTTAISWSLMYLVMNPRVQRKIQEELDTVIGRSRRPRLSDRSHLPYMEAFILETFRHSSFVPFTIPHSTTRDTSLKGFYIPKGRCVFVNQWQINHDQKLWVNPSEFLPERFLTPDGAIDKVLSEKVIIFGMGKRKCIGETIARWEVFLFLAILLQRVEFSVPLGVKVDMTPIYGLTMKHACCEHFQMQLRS

| SMILES | AC50 | outcome |
| --- | --- | --- |
| C#CC(C)(C)NC(=O)c1cc(Cl)cc(Cl)c1 | 2.56 µM (active) | – |
| CCOP(=O)(NC(C)C)Oc1ccc(SC)c(C)c1 (stereo unspecified) | 4.81 µM (active) | – |
| CCOP(=S)(OCC)Oc1ccc2c(C)c(Cl)c(=O)oc2c1 | 0.352 µM (active) | – |
| CCOP(=S)(OCC)Oc1ccc([N+](=O)[O-])cc1 | 3.28 µM (active) | – |
| CNc1cnn(-c2cccc(C(F)(F)F)c2)c(=O)c1Cl | 6.11 µM (active) | – |
| CSc1nc(NC(C)C)nc(NC(C)C)n1 | 6.84 µM (active) | – |
| C=C(C)[C@H]1Cc2c(ccc3c2O[C@@H]2COc4cc(OC)c(OC)cc4[C@@H]2C3=O)O1 | – | inactive |
| CCCOCC(=Nc1ccc(Cl)cc1C(F)(F)F)n1ccnc1 | 4.18 µM (active) | – |
| COc1ccc(C(=CC(=O)N2CCOCC2)c2ccc(Cl)cc2)cc1OC | 6.61 µM (active) | – |
| C[Si](Cn1cncn1)(c1ccc(F)cc1)c1ccc(F)cc1 | 3.27 µM (active) | – |
| CCOC(=O)CC(SP(=O)(OC)OC)C(=O)OCC (stereo unspecified) | – | inactive |
